Assay results from PubChem BioAssay AID1159580 (chemical genetic matrix, 2015).
“And” between values parts separate entries of the source, which are not always exact repeats. Identical values can stand only once. Out of some 5,500 compounds screened, about 2,000 (36%) were called active. About 18% were inconclusive and are not listed. Cut-off read from the data, not from the text of the source: active = normalized growth mostly below about 0.91 (no sharp cut-off); inconclusive = no clear call, values can overlap the other calls; inactive = mostly above about 0.92. The list shows a part of the results.

Test: chemical genetic growth profiling, strain panel (AID 1159580);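 note: tested at 20 µM; growth read once vehicle control cultures reached saturation at 30 °C; 1 = growth at the plate median or of vehicle wells; lower values mean less growth of the strain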
Settings: S. cerevisiae deletion strains, growth OD

Measured: normalized growth

CC1(C)C(=O)C=C[C@@]2(C)C1C=C[C@]1(C)C2CC[C@@]2(C)[C@H](c3ccoc3)OC(=O)C3OC321 (some centres not stated)
inactive: locus YAL013W, strain DEP1, stronger effect = lower value 0.949 | locus YAL021C, strain ccr4, stronger effect = lower value 1.02 | locus YAL026C, strain drs2, stronger effect = lower value 0.972 | locus YAL030W, strain snc1, stronger effect = lower value 0.985 | locus YBL061C, strain skt5, stronger effect = lower value 0.974 | locus YBR009C, strain hhf1, stronger effect = lower value 0.915 | locus YBR021W, strain FUR4, stronger effect = lower value 1.01 | locus YBR023C, strain chs3, stronger effect = lower value 0.981 | locus YBR171W, strain sec66, stronger effect = lower value 0.971 | locus YBR229C, strain ROT2, stronger effect = lower value 0.986 | locus YBR231C, strain swc5, stronger effect = lower value 1 | locus YBR279W, strain paf1, stronger effect = lower value 0.964 | locus YCL011C, strain gbp2, stronger effect = lower value 0.981 | locus YCL016C, strain dcc1, stronger effect = lower value 0.98 | locus YCL029C, strain bik1, stronger effect = lower value 0.986 | locus YCL061C, strain MRC1, stronger effect = lower value 0.971 | locus YCL069W, strain vba3, stronger effect = lower value 1 | locus YCR088W, strain abp1, stronger effect = lower value 1 | locus YDL005C, strain med2, stronger effect = lower value 0.988 | locus YDL035C, strain GPR1, stronger effect = lower value 0.979 | locus YDL040C, strain nat1, stronger effect = lower value 1 | locus YDL074C, strain BRE1, stronger effect = lower value 0.862 | locus YDL101C, strain DUN1, stronger effect = lower value 0.957 | locus YDL134C, strain PPH21, stronger effect = lower value 0.948 | locus YDL185W, strain tfp1, stronger effect = lower value 0.998 | locus YDL192W, strain arf1, stronger effect = lower value 0.94 | locus YDR001C, strain nth1, stronger effect = lower value 0.991 | locus YDR069C, strain doa4, stronger effect = lower value 1 | locus YDR101C, strain arx1, stronger effect = lower value 0.978 | locus YDR150W, strain NUM1, stronger effect = lower value 0.996 | locus YDR162C, strain NBP2, stronger effect = lower value 0.888 | locus YDR195W, strain ref2 1.02 | locus YDR297W, strain sur2, stronger effect = lower value 0.985 | locus YDR318W, strain mcm21, stronger effect = lower value 0.939 | locus YDR334W, strain swr1, stronger effect = lower value 0.983 | locus YDR335W, strain msn5, stronger effect = lower value 0.998 | locus YDR388W, stronger effect = lower value 0.984 | locus YDR502C, strain sam2, stronger effect = lower value 0.948 | locus YEL003W, strain gim4, stronger effect = lower value 0.979 | locus YEL037C, strain rad23, stronger effect = lower value 0.992 | locus YEL061C, strain CIN8 (second series), stronger effect = lower value 0.997 | locus YEL061C, strain CIN8, stronger effect = lower value 0.983 | locus YER015W, strain faa2, stronger effect = lower value 0.985 | locus YER016W, strain bim1, stronger effect = lower value 0.993 | locus YER110C, stronger effect = lower value 0.986 | locus YER111C, strain swi4, stronger effect = lower value 0.994 | locus YER155C, strain BEM2 (second series), stronger effect = lower value 0.894 | locus YER155C, strain BEM2, stronger effect = lower value 0.953 | locus YER167W, strain BCK2, stronger effect = lower value 0.976 | locus YFR010W, strain ubp6, stronger effect = lower value 1 | locus YGL078C, strain dbp3, stronger effect = lower value 0.993 | locus YGL086W, strain mad1, stronger effect = lower value 0.948 | locus YGL167C, strain pmr1, stronger effect = lower value 0.967 | locus YGL173C, strain kem1, stronger effect = lower value 0.97 | locus YGL227W, strain vid30, stronger effect = lower value 0.991 | locus YGL240W, strain doc1, stronger effect = lower value 1.02 | locus YGL248W, strain PDE1, stronger effect = lower value 0.974 | locus YGL253W, strain hxk2, stronger effect = lower value 0.992 | locus YGR135W, strain pre9, stronger effect = lower value 0.953 | locus YGR252W, strain gcn5, stronger effect = lower value 0.912 | locus YHR013C, strain ard1, stronger effect = lower value 0.916 | locus YHR027C, strain rpn1, stronger effect = lower value 0.971 | locus YHR030C, strain SLT2, stronger effect = lower value 0.915 | locus YHR079C, strain IRE1 (second series), stronger effect = lower value 0.977 | locus YHR079C, strain IRE1, stronger effect = lower value 0.943 | locus YHR094C, strain hxt1, stronger effect = lower value 0.989 | locus YHR129C, strain ARP1, stronger effect = lower value 0.926 | locus YHR142W, strain chs7, stronger effect = lower value 0.987 | locus YHR200W, strain rpn10, stronger effect = lower value 0.986 | locus YIL066C, strain RNR3, stronger effect = lower value 0.897 | locus YIL073C, strain SPO22, stronger effect = lower value 0.953 | locus YIL125W, strain kgd1, stronger effect = lower value 0.993 | locus YIR030C, strain dcg1, stronger effect = lower value 0.98 | locus YJL092W, strain hpr5, stronger effect = lower value 0.997 | locus YJL095W, strain BCK1 (second series), stronger effect = lower value 0.967 | locus YJL095W, strain BCK1, stronger effect = lower value 0.799 and 0.923 | locus YJL115W, strain asf1, stronger effect = lower value 1 | locus YJL134W, strain LCB3, stronger effect = lower value 0.997 | locus YJL154C, strain vps35, stronger effect = lower value 0.995 | locus YJL164C, strain tpk1, stronger effect = lower value 0.967 | locus YJL166W, strain qcr8, stronger effect = lower value 0.919 | locus YJL168C, strain set2, stronger effect = lower value 0.964 | locus YJL187C, strain SWE1 (second series), stronger effect = lower value 0.951 | locus YJL187C, strain SWE1, stronger effect = lower value 0.987 | locus YJR066W, strain TOR1, stronger effect = lower value 0.894 | locus YKL009W, strain mrt4, stronger effect = lower value 0.995 | locus YKL068W, stronger effect = lower value 0.998 | locus YKL085W, strain MDH1 (second series), stronger effect = lower value 0.985 | locus YKL085W, strain MDH1, stronger effect = lower value 0.985 | locus YKL160W, strain elf1, stronger effect = lower value 0.973 | locus YKL190W, strain CNB1, stronger effect = lower value 0.992 | locus YKR001C, strain vps1, stronger effect = lower value 0.949 | locus YKR026C, strain gcn3, stronger effect = lower value 0.995 | locus YKR091W, strain srl3, stronger effect = lower value 0.992 | locus YLL001W, strain dnm1, stronger effect = lower value 0.99 | locus YLL026W, stronger effect = lower value 0.986 | locus YLL041C, strain sdh2, stronger effect = lower value 0.989 | locus YLR027C, strain aat2, stronger effect = lower value 0.959 | locus YLR058C, strain SHM2, stronger effect = lower value 0.97 | locus YLR102C, strain apc9, stronger effect = lower value 0.992 | locus YLR113W, strain HOG1, stronger effect = lower value 0.957 | locus YLR221C, strain rsa3, stronger effect = lower value 0.959 | locus YLR258W, strain gsy2, stronger effect = lower value 0.997 | locus YLR268W, strain sec22, stronger effect = lower value 0.911 | locus YLR330W, strain CHS5, stronger effect = lower value 0.954 | locus YLR342W, strain FKS1, stronger effect = lower value 0.924 | locus YLR357W, strain rsc2, stronger effect = lower value 1.03 | locus YLR370C, strain arc18, stronger effect = lower value 0.988 | locus YLR371W, strain rom2, stronger effect = lower value 0.933 | locus YLR384C, strain iki3, stronger effect = lower value 0.99 | locus YML016C, strain PPZ1, stronger effect = lower value 0.991 | locus YML032C, strain rad52, stronger effect = lower value 0.944 | locus YML120C, strain ndi1, stronger effect = lower value 0.994 | locus YML124C, strain tub3, stronger effect = lower value 0.983 | locus YMR058W, strain fet3, stronger effect = lower value 0.976 | locus YMR078C, strain ctf18, stronger effect = lower value 0.956 | locus YMR125W, strain sto1, stronger effect = lower value 0.969 | locus YMR129W, stronger effect = lower value 0.984 | locus YMR223W, strain ubp8, stronger effect = lower value 0.963 | locus YMR231W, strain pep5, stronger effect = lower value 0.964 | locus YMR307W, strain GAS1, stronger effect = lower value 0.81 | locus YNL067W, strain RPL9B, stronger effect = lower value 0.973 | locus YNL183C, strain NPR1, stronger effect = lower value 0.921 | locus YNL209W, strain ssb2, stronger effect = lower value 0.984 | locus YNL233W, strain BNI4, stronger effect = lower value 0.955 | locus YNL248C, strain rpa49, stronger effect = lower value 0.978 | locus YNL250W, strain rad50, stronger effect = lower value 0.987 | locus YNL271C, strain bni1, stronger effect = lower value 0.983 | locus YNL298W, strain CLA4, stronger effect = lower value 0.989 | locus YNL322C, strain KRE1 (second series), stronger effect = lower value 1.01 | locus YNL322C, strain KRE1, stronger effect = lower value 0.983 | locus YNR049C, strain mso1, stronger effect = lower value 0.985 | locus YNR052C, strain pop2, stronger effect = lower value 0.951 | locus YOL006C, strain TOP1, stronger effect = lower value 0.959 | locus YOL012C, strain htz1 0.78 | locus YOL147C, strain pex11, stronger effect = lower value 0.961 | locus YOR001W, strain rrp6, stronger effect = lower value 0.991 | locus YOR061W, strain CKA2, stronger effect = lower value 0.983 | locus YOR069W, strain VPS5, stronger effect = lower value 0.992 | locus YOR070C, strain gyp1, stronger effect = lower value 0.952 | locus YOR080W, strain dia2, stronger effect = lower value 0.992 | locus YOR083W, strain WHI5, stronger effect = lower value 0.977 | locus YOR106W, strain vam3, stronger effect = lower value 0.972 | locus YOR136W, strain idh2, stronger effect = lower value 0.979 | locus YOR144C, strain elg1, stronger effect = lower value 0.957 | locus YOR231W, strain MKK1, stronger effect = lower value 0.936 | locus YOR265W, strain rbl2, stronger effect = lower value 0.986 | locus YOR270C, strain vph1, stronger effect = lower value 0.905 | locus YOR290C, strain snf2, stronger effect = lower value 0.938 | locus YOR316C, strain cot1, stronger effect = lower value 0.983 | locus YPL051W, strain arl3, stronger effect = lower value 0.945 | locus YPL078C, strain atp4, stronger effect = lower value 0.979 | locus YPL106C, strain sse1, stronger effect = lower value 0.942 | locus YPL240C, strain hsp82, stronger effect = lower value 0.985 | locus YPL256C, strain CLN2, stronger effect = lower value 0.92 | locus YPR119W, strain clb2, stronger effect = lower value 0.979 | locus YPR141C, strain kar3, stronger effect = lower value 0.977 | locus YPR163C, strain tif3, stronger effect = lower value 0.938 | locus YPR167C, strain met16, stronger effect = lower value 0.973 | strain wtn01, stronger effect = lower value 0.952
active: locus YDR137W, strain rgp1, stronger effect = lower value 0.663 | locus YDR159W, strain sac3, stronger effect = lower value 0.843 | locus YDR392W, strain spt3, stronger effect = lower value 0.314 | locus YJL129C, strain trk1, stronger effect = lower value 0.867 | locus YLR039C, strain RIC1, stronger effect = lower value 0.624 | locus YLR262C, strain YPT6 (second series), stronger effect = lower value 0.67 | locus YLR320W, strain mms22, stronger effect = lower value 0.838 | locus YLR418C, strain cdc73, stronger effect = lower value 0.655 | locus YMR205C, strain PFK2, stronger effect = lower value 0.841 | locus YNL071W, strain lat1, stronger effect = lower value 0.695 | locus YNL307C, strain MCK1, stronger effect = lower value 0.867 | locus YOR184W, strain ser1, stronger effect = lower value 0.715
